From PubChem
An excerpt weighted towards active compounds, which were near 4.2% of everything screened.
NALP1 inh: NALP1 inflammasome inhibitors in reconstituted yeast, colorimetric, S. cerevisiae, triplicate retest; AID 2071, 2009; 280,000 tested, 0.61% active; inhibition, % at 10 µM; S. cerevisiae NALP1/ASC/caspase-1 growth, X-gal OD620, 72 h; in the data active = inhibition mostly above about 24%, no sharp cut-off; inactive = mostly below about 32%
NLRP3 yeast inh: NALP3 inflammasome inhibitors in reconstituted yeast, primary screen, luminescence, uHTS. Yeast reconstituted NLRP3/ASC/caspase-1, beta-gal luminescence, 24 h. inhibition, % at 10 µM. 330,000 tested, 0.39% active. AID 2825, 2010;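 active = inhibition of 50% or more; inactive = inhibition below 50%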
TIM10 inh: growth inhibitors of isogenic TIM10 control yeast, primary screen, counter-screen for tim10-1 yeast inhibitor project, luminescence, uHTS; S. cerevisiae TIM10 strain growth, BacTiter-Glo luminescence, 24 h; inhibition, % at 10 µM; 330,000 tested, 1.4% active;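 active = inhibition of 40% or more at the single tested concentration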;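 note: wild-type TIM10 isogenic control strain grown at permissive 25 °C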
tim23-1 inh: growth inhibitors of tim23-1 mutant yeast, primary screen, luminescence, uHTS. S. cerevisiae tim23-1 growth, BacTiter-Glo luminescence, 24 h. inhibition, % at 20 µM. 330,000 tested, 1.3% active. AID 463212, 2010;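 active = growth inhibition of the mutant yeast at or above 50%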;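 note: temperature-sensitive mutant grown at 25 °C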
tim10-1 inh: growth inhibitors of tim10-1 mutant yeast, primary screen, luminescence, uHTS; S. cerevisiae tim10-1 ts strain growth, BacTiter-Glo, 24 h; 330,000 tested, 2.2% active; inhibition, % at 20 µM;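 active = inhibition of at least 40%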;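 note: mutant grown at 25 °C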
PfHsp90 yeast 2: growth inhibition of PfHsp90-expressing yeast, primary screen, antimalarial PfHsp90 inhibitor project, S. cerevisiae, BacTiter-Glo luminescence, single point, set 2 | BacTiter-Glo ATP, 48 h; yeast lacking PDR1 and PDR3 efflux regulators | inhibition, % at 9.4 µM | 310,000 tested, 0.32% active | AID 504621, 2011;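 active = every replicate shows inhibition above about 80%, whatever the replicate mean, limit read from the data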
tim10-1 confirm: growth inhibitors of tim10-1 mutant yeast, confirmation, single concentration, luminescence, S. cerevisiae; shares compounds with tim10-1 inh; S. cerevisiae tim10-1 ts strain growth, BacTiter-Glo, 24 h; inhibition, % at 20 µM; 7,400 tested, 56% active;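 active = inhibition of yeast growth at or above a set limit in either of two repeat tests at 20 µM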;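 note: tim10-1 mutant grown at permissive 25 °C to find synthetic lethal compounds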
tim10 confirm: growth inhibitors of wild-type TIM10 yeast, confirmation, counter-screen for tim10-1 synthetic lethality project, single concentration, luminescence, S. cerevisiae. shares compounds with TIM10 inh. S. cerevisiae tim10 strain growth, BacTiter-Glo luminescence, 24 h. inhibition, % at 10 µM. 4,600 tested, 63% active. AID 463215, 2010;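 active = inhibition of yeast growth at or above a set limit in either of two replicates at 10 µM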; note: this counterscreen used the strain with wild-type TIM10
tim23-1 confirm: tim23-1 mutant yeast growth inhibitors, confirmation, luminescence, single concentration. shares compounds with tim23-1 inh. 4,400 tested, 83% active. S. cerevisiae tim23-1 growth, BacTiter-Glo luminescence, 24 h. inhibition, % at 20 µM;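 active = inhibition above about 39% in either of two replicate wells at 20 µM, limit read from the data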;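 note: temperature-sensitive tim23-1 mutant grown at 25 °C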
Hits are given with their value.

For CCOc1cc(NC(=O)c2ccccc2OC)c(OCC)cc1NC(=O)c1ccccc1 the results were NALP1 inh inactive, NLRP3 yeast inh inactive, TIM10 inh inactive, tim23-1 inh inactive, tim10-1 inh inactive and PfHsp90 yeast 2 inactive.
For COc1ccc(-c2nc(N)nc(C(F)(F)F)c2-c2cscn2)c(O)c1 the results were NLRP3 yeast inh inactive, TIM10 inh inactive, tim23-1 inh inactive, tim10-1 inh inactive and PfHsp90 yeast 2 inactive.
O=C(O)c1nn(Cc2csc(-c3ccccc3)n2)c(=O)c2ccccc12 was read as NALP1 inh inactive, NLRP3 yeast inh inactive, TIM10 inh inactive, tim23-1 inh inactive, tim10-1 inh inactive and PfHsp90 yeast 2 inactive.
For CN(C)c1ccc(NC(=S)NCC2CCCO2)cc1 (stereo not given) the results were NALP1 inh inactive, NLRP3 yeast inh inactive, TIM10 inh inactive, tim23-1 inh inactive, tim10-1 inh inactive and PfHsp90 yeast 2 inactive.
For Cc1cc(C)nc(Sc2ccc(C=O)cc2[N+](=O)[O-])n1 the results were NALP1 inh inactive, NLRP3 yeast inh inactive, TIM10 inh inactive, tim23-1 inh inactive, tim10-1 inh inactive and PfHsp90 yeast 2 inactive.
Screening CN(C)c1ccc(N=Nc2nc3ccccc3n2C)cc1 returned NLRP3 yeast inh inactive, TIM10 inh 82, tim23-1 inh 87, tim10-1 inh 65, PfHsp90 yeast 2 inactive, tim10-1 confirm 74, tim10 confirm 73 and tim23-1 confirm 82.
CCSc1nnc(-c2ccc(C)cc2)c2ccccc12 was read as NALP1 inh inactive, NLRP3 yeast inh inactive, TIM10 inh 44, tim23-1 inh 64, tim10-1 inh 55, PfHsp90 yeast 2 inactive, tim10-1 confirm 49, tim10 confirm inactive and tim23-1 confirm 70.
Screening O=C(Cc1c(F)cccc1Cl)c1ccc(O)cc1O returned NALP1 inh inactive, NLRP3 yeast inh inactive, TIM10 inh 56, tim23-1 inh 67, tim10-1 inh 48, PfHsp90 yeast 2 inactive, tim10-1 confirm 60, tim10 confirm 58 and tim23-1 confirm 68.
For Cc1ccc(SCC(=O)OCn2nnc3ccccc3c2=O)cc1C the results were NALP1 inh inactive, NLRP3 yeast inh inactive, TIM10 inh inactive, tim23-1 inh 67, tim10-1 inh 42, PfHsp90 yeast 2 inactive, tim10-1 confirm inactive and tim23-1 confirm 51.
Screening C=CCOc1ccc(/C=C2\SC(N3CCCCC3)=NC2=O)cc1 returned NALP1 inh inactive, NLRP3 yeast inh inactive, TIM10 inh inactive, tim23-1 inh inactive, tim10-1 inh inactive and PfHsp90 yeast 2 inactive.
COc1ccc2c(c1)CCc1c(C(=O)N3CCOCC3)noc1-2 was read as NALP1 inh inactive, NLRP3 yeast inh inactive, TIM10 inh inactive, tim23-1 inh inactive, tim10-1 inh inactive and PfHsp90 yeast 2 inactive.
For NNC(=O)c1cc2c(s1)-c1cc(Cl)ccc1SC2 the results were NLRP3 yeast inh inactive, TIM10 inh inactive, tim23-1 inh 55, tim10-1 inh 57, PfHsp90 yeast 2 inactive, tim10-1 confirm 44 and tim23-1 confirm 49.
For Cc1cc(=O)[nH]c(SCc2ccccc2)n1 the results were NALP1 inh inactive, NLRP3 yeast inh inactive, TIM10 inh inactive, tim23-1 inh inactive, tim10-1 inh inactive and PfHsp90 yeast 2 inactive.
Screening CCN(CC)C(=O)CN1C(=O)C2(OCC(C)(C)CO2)c2ccccc21 returned NLRP3 yeast inh inactive, TIM10 inh inactive, tim23-1 inh inactive, tim10-1 inh inactive and PfHsp90 yeast 2 inactive.
N/C(=N\OC(=O)c1ccc(=O)n(Cc2ccccc2)c1)c1ccccn1 was read as NALP1 inh inactive, NLRP3 yeast inh inactive, TIM10 inh inactive, tim23-1 inh inactive, tim10-1 inh inactive and PfHsp90 yeast 2 inactive.
Screening CN1CCN(c2ccc(NC(=O)c3ccc(Br)o3)cc2)CC1 returned NALP1 inh inactive, NLRP3 yeast inh inactive, TIM10 inh inactive, tim23-1 inh inactive, tim10-1 inh inactive and PfHsp90 yeast 2 inactive.
For CC1(c2nnc(-c3ccc(F)cc3)o2)CC(c2ccc([N+](=O)[O-])cc2)=NO1 (stereo not given) the results were NLRP3 yeast inh inactive, TIM10 inh inactive, tim23-1 inh inactive and tim10-1 inh inactive.
Screening C=CC[n+]1c(-c2ccc(Cl)cc2Cl)csc1Nc1ccc(NC(C)=O)cc1 returned NALP1 inh inactive, NLRP3 yeast inh inactive, TIM10 inh inactive, tim23-1 inh 67, tim10-1 inh 60, PfHsp90 yeast 2 inactive, tim10-1 confirm 58 and tim23-1 confirm 78.
Screening N/C(=N\OC(=O)CCC1CCCCC1)c1ccc([N+](=O)[O-])cc1 returned NALP1 inh inactive, NLRP3 yeast inh inactive, TIM10 inh 60, tim23-1 inh 67, tim10-1 inh 83, tim10-1 confirm 79, tim10 confirm 51 and tim23-1 confirm 70.
For Cc1cccc(NS(=O)(=O)c2ccc3c(c2)NC(=O)CC(=O)N3)c1 the results were NALP1 inh inactive, NLRP3 yeast inh inactive, TIM10 inh inactive, tim23-1 inh inactive, tim10-1 inh inactive and PfHsp90 yeast 2 inactive.
For N/C(Cc1ccc([N+](=O)[O-])cc1)=N\OC(=O)c1ccc([N+](=O)[O-])cc1 the results were NALP1 inh inactive, NLRP3 yeast inh inactive, TIM10 inh 84, tim23-1 inh 67, tim10-1 inh 59, PfHsp90 yeast 2 inactive, tim10-1 confirm 74, tim10 confirm 86 and tim23-1 confirm 84.
S=c1[nH]nc(-c2cccs2)n1/N=C/c1cn(-c2ccccc2)nc1-c1ccccc1 was read as NLRP3 yeast inh inactive, TIM10 inh inactive, tim23-1 inh inactive, tim10-1 inh inactive and PfHsp90 yeast 2 inactive.
For N/C(=N\OC(=O)CCC1CCCC1)c1ccc(Br)cc1 the results were NALP1 inh inactive, NLRP3 yeast inh inactive, TIM10 inh 83, tim23-1 inh 66, tim10-1 inh 68, PfHsp90 yeast 2 inactive, tim10-1 confirm 50, tim10 confirm 72 and tim23-1 confirm 61.
